Results taken from PubChem BioAssay (EPA / NIEHS).
The source made the active and inactive calls. The calls were made as follows: active = hit-call score of the fitted dose curve at least 0.9, where 1 is the maximum; inactive = score below 0.9.

Legend:
[1] = BSK_hDFCGF_SRB: Viability Assessment in the BioMAP Diversity Plus: hDFCGF Assay (AID 2283061); conditions: primary human foreskin fibroblasts;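 also: cells exposed to compound for 24 h before the read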
How it was run: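 Viability was read as total protein: after 10% TCA fixation, wells were stained with 0.1% sulforhodamine B and read at 560 nm. Primary human foreskin fibroblasts were dosed for 24 h, with bidirectional fitting versus DMSO.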

[2] = read-out: TIMP metallopeptidase inhibitor 1 (TIMP1), TIMP1 (gene 7076); assay: BSK_hDFCGF_TIMP1: BioMAP Diversity Plus: hDFCGF Assay for TIMP metallopeptidase inhibitor 1 (TIMP1) Biomarker Activity (AID 2283062); conditions: primary human foreskin fibroblasts; actives raise or lower the signal
How it was run: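 TIMP-1 measured by ELISA 24 h after chemical dosing of primary human skin fibroblasts, with gain or loss fitted relative to DMSO. Parallel SRB staining (560 nm) monitored overt cytotoxicity.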

[3] = read-out: Matrix Metallopeptidase 1 (MMP1), MMP1 (gene 4312); assay: BSK_hDFCGF_MMP1: BioMAP Diversity Plus: hDFCGF Assay for Matrix Metallopeptidase 1 (MMP1) Biomarker Activity (AID 2283064); conditions: primary human foreskin fibroblasts; actives raise or lower the signal
How it was run: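 Primary human foreskin fibroblasts exposed to chemicals for 24 h; MMP1 measured by ELISA. Cytotoxicity tracked by SRB staining in parallel cultures; bidirectional fit relative to DMSO.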

[4] = read-out: Vascular cell adhesion molecule 1 (VCAM1), VCAM1 (gene 7412); assay: BSK_hDFCGF_VCAM1: BioMAP Diversity Plus: hDFCGF Assay for Vascular cell adhesion molecule 1 (VCAM1) Biomarker Activity (AID 2283065); conditions: primary human foreskin fibroblasts; actives raise or lower the signal;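 as to AC50: VCAM-1 protein level quantified by ELISA after 24 h chemical exposure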
How it was run: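 ELISA readout of VCAM-1 on human dermal fibroblast primary cultures, 24 h after chemical exposure. Gain or loss of signal fitted in both directions against DMSO baseline.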

[5] = read-out: Plasminogen activator inhibitor-1 (PAI1), SERPINE1 (gene 5054); assay: BSK_hDFCGF_PAI1: BioMAP Diversity Plus: hDFCGF Assay for Plasminogen activator inhibitor-1 (PAI1) Biomarker Activity (AID 2283066); conditions: primary human foreskin fibroblasts; actives raise or lower the signal
How it was run: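 Human foreskin fibroblasts in the hDFCGF system were dosed with compound for 24 h; PAI-1 was quantified by ELISA. Bidirectional curve fitting used DMSO as negative control and baseline.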

[6] = read-out: Intercellular Adhesion Molecule 1 (ICAM1), ICAM1 (gene 3383); assay: BSK_KF3CT_ICAM1: BioMAP Diversity Plus: KF3CT Assay for Intercellular Adhesion Molecule 1 (ICAM1) Biomarker Activity (AID 2283067); conditions: primary human keratinocytes with fibroblasts; actives raise or lower the signal
How it was run: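 Cell-surface ICAM-1 was measured by ELISA 24 h after dosing primary human skin keratinocytes co-cultured with fibroblasts. Parallel SRB staining tracked overt cytotoxicity. Gain or loss of signal was fitted relative to DMSO.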

[7] = read-out: Interferon-gamma inducible Protein 10 (IP10), CXCL10 (gene 3627); assay: BSK_KF3CT_IP10: BioMAP Diversity Plus: KF3CT Assay for Interferon-gamma inducible Protein 10 (IP10) Biomarker Activity (AID 2283068); conditions: primary human keratinocytes with fibroblasts; actives raise or lower the signal
How it was run: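 Human keratinocyte plus foreskin fibroblast primary co-culture exposed to test chemical for 24 h; IP-10 measured by ELISA. Concentration-response fitted bidirectionally against DMSO control as baseline.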

[8] = BSK_KF3CT_SRB: Viability Assessment in the BioMAP Diversity Plus: KF3CT Assay (AID 2283069); conditions: primary human keratinocytes with fibroblasts;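 also: total protein by sulforhodamine B staining as a cytotoxicity measure; read 24 h after compound addition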
How it was run: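 Human keratinocyte and foreskin fibroblast co-culture exposed to chemical for 24 h. Total protein measured in parallel cultures by 0.1% sulforhodamine B staining after 10% TCA fixation, read at 560 nm; bidirectional fit relative to DMSO.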

[9] = read-out: Interleukin-1 alpha (IL1a), IL1A (gene 3552); assay: BSK_KF3CT_IL1a: BioMAP Diversity Plus: KF3CT Assay for Interleukin-1 alpha (IL1a) Biomarker Activity (AID 2283070); conditions: primary human keratinocytes with fibroblasts; actives raise or lower the signal
How it was run: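 Primary human keratinocyte plus foreskin fibroblast co-culture, dosed and measured at 24 h in 96-well plates. IL-1a level quantified by ELISA; bidirectional fit relative to DMSO.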

[10] = read-out: TIMP metallopeptidase inhibitor 2 (TIMP2), TIMP2 (gene 7077); assay: BSK_KF3CT_TIMP2: BioMAP Diversity Plus: KF3CT Assay for TIMP metallopeptidase inhibitor 2 (TIMP2) Biomarker Activity (AID 2283071); conditions: primary human keratinocytes with fibroblasts; actives raise or lower the signal
How it was run: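 Human primary keratinocyte/foreskin fibroblast co-culture dosed with chemical and sampled at 24 h. TIMP-2 levels quantified by ELISA; bidirectional fitting against DMSO negative control as baseline.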

[11] = read-out: Transforming growth factor beta 1 (TGFb1), TGFB1 (gene 7040); assay: BSK_KF3CT_TGFb1: BioMAP Diversity Plus: KF3CT Assay for Transforming growth factor beta 1 (TGFb1) Biomarker Activity (AID 2283072); conditions: primary human keratinocytes with fibroblasts; actives raise or lower the signal
How it was run: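 Human keratinocyte plus foreskin fibroblast primary co-culture, dosed with chemical for 24 h. TGF-b1 quantified by ELISA. Activity fitted bidirectionally against DMSO negative control as baseline.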

[12] = read-out: C-C motif chemokine 2 (Homo sapiens) (UniProt P13500); assay: BSK_KF3CT_MCP1: BioMAP Diversity Plus: KF3CT Assay for Monocyte Chemoattractant Protein 1 (MCP1/CCL2) Biomarker Activity (AID 2283073); conditions: primary human keratinocytes with fibroblasts; actives raise or lower the signal
How it was run: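 ELISA read-out of MCP-1, 24 h post-dose, in primary human skin keratinocytes co-cultured with fibroblasts. Parallel SRB staining monitors cytotoxicity; changes fitted both directions relative to DMSO.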

[13] = read-out: Matrix Metallopeptidase 9 (MMP9), MMP9 (gene 4318); assay: BSK_KF3CT_MMP9: BioMAP Diversity Plus: KF3CT Assay for Matrix Metallopeptidase 9 (MMP9) Biomarker Activity (AID 2283074); conditions: primary human keratinocytes with fibroblasts; actives raise or lower the signal;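 as to AC50: MMP9 protein level quantified by ELISA in the co-culture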
How it was run: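 Human keratinocyte and foreskin fibroblast co-culture exposed to chemicals for 24 h; MMP9 biomarker measured by ELISA, bidirectional fitting relative to DMSO; cytotoxicity tracked by SRB total protein staining in parallel cultures.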

[14] = read-out: urokinase plasminogen activator (uPA), PLAU (gene 5328); assay: BSK_KF3CT_uPA: BioMAP Diversity Plus: KF3CT Assay for urokinase plasminogen activator (uPA) Biomarker Activity (AID 2283075); conditions: primary human keratinocytes with fibroblasts; actives raise or lower the signal
How it was run: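 Primary human keratinocyte/foreskin fibroblast co-culture exposed to chemical; uPA measured by ELISA at 24 h. Bidirectional fit versus DMSO, with parallel SRB total-protein staining for cytotoxicity.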

CD40, CD40 (gene 958) = assay: BSK_LPS_CD40: BioMAP Diversity Plus: LPS Assay for CD40 Biomarker Activity (AID 2283076); conditions: primary human HUVEC with PBMC; actives raise or lower the signal
How it was run: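 In the LPS system of human endothelial cells with peripheral blood mononuclear cells, CD40 levels were read by ELISA 24 h post-treatment. Signal changes in either direction were fitted against the DMSO baseline, with parallel SRB protein staining.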

[15] = read-out: E-selectin (Homo sapiens) (UniProt P16581); assay: BSK_LPS_Eselectin: BioMAP Diversity Plus: LPS Assay for Eselectin Biomarker Activity (AID 2283077); conditions: primary human HUVEC with PBMC; actives raise or lower the signal
How it was run: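 E-selectin ELISA on LPS-stimulated endothelial cell/PBMC co-cultures, read 24 h post-treatment; gains and losses fitted against DMSO. Parallel SRB staining (0.1% SRB after 10% TCA fixation, 560 nm) flags overt cytotoxicity.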

[16] = read-out: Interleukin-8 (IL8), CXCL8 (gene 3576); assay: BSK_LPS_IL8: BioMAP Diversity Plus: LPS Assay for Interleukin-8 (IL8) Biomarker Activity (AID 2283078); conditions: primary human HUVEC with PBMC; actives raise or lower the signal
How it was run: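 ELISA read-out of IL-8 after 24 h chemical treatment of LPS-activated endothelial/PBMC human primary co-cultures. Changes either up or down relative to DMSO; overt cytotoxicity checked by sulforhodamine B staining in parallel wells.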

[17] = BSK_LPS_SRB: Viability Assessment in the BioMAP Diversity Plus: LPS Assay (AID 2283079); conditions: primary human HUVEC with PBMC;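 also: total protein by sulforhodamine B absorbance as a cytotoxicity measure; measured one day after compound addition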
How it was run: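 SRB viability endpoint: cells fixed with 10% TCA, stained with 0.1% SRB, read at 560 nm, 24 h post-dose. HUVEC/PBMC co-culture; signal change in either direction scored relative to DMSO.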

Measured: AC50

Chain of E-selectin (Homo sapiens) (P16581 whole entry, looked up): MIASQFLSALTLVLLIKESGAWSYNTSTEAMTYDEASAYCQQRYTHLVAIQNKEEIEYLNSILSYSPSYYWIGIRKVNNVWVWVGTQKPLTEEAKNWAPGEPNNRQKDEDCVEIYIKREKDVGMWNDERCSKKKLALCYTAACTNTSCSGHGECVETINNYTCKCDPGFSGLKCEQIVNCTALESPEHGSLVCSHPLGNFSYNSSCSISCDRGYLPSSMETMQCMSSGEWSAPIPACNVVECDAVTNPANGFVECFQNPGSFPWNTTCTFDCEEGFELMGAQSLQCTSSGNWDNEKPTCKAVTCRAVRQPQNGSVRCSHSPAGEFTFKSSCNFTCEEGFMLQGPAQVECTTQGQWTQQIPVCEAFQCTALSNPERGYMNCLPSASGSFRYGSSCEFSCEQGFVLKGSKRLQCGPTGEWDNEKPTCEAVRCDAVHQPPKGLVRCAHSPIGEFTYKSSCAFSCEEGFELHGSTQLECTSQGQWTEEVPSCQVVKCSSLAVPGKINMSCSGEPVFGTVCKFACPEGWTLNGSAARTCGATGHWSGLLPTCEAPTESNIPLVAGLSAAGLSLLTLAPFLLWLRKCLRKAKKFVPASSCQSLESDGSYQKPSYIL

CCCCCCCO
inactive: [1] | [2] | [3] | [4] | [5] | [6] | [7] | [8] | [9] | [10] | [11] | [12] | [13] | [14] | CD40, CD40 (gene 958) | [15] | [16] | [17]

C1CNCCN1
inactive: [1] | [2] | [3] | [4] | [5] | [6] | [7] | [8] | [9] | [10] | [11] | [12] | [13] | [14] | CD40, CD40 (gene 958) | [15] | [16] | [17]

C=CC(=O)NC(C)(C)C
inactive: [1] | [2] | [3] | [4] | [5] | [6] | [7] | [8] | [9] | [10] | [11] | [12] | [13] | [14] | CD40, CD40 (gene 958) | [15] | [16] | [17]

CC(C)[N+](C)(CCOC(=O)C1c2ccccc2Oc2ccccc21)C(C)C
inactive: [1] | [2] | [3] | [4] | [5] | [6] | [7] | [8] | [9] | [10] | [11] | [12] | [13] | [14] | CD40, CD40 (gene 958) | [15] | [16]
active: [17] 3.97 µM

CC/C=C\CCOC(=O)c1ccccc1O
active: [1] 13.7 µM | [2] 12.4 µM | [3] 13.3 µM | [4] 14.9 µM | [5] 11.6 µM | [6] 20 µM | [7] 31 µM | [8] 28.8 µM | [9] 30.2 µM | [10] 14.7 µM | [11] 14.5 µM | [14] 29.8 µM | CD40, CD40 (gene 958) 36.2 µM | [15] 38.1 µM | [16] 33.5 µM | [17] 30.7 µM
inactive: [12] | [13]

C=CC(=O)OCCCCCCOC(=O)C=C
active: [1] 5.41 µM | [2] 9.84 µM | [3] 12.8 µM | [4] 0.881 µM | [5] 11.5 µM | [6] 20 µM | [7] 26.6 µM | [8] 20 µM | [9] 11.3 µM | [10] 20 µM | [11] 3.97 µM | [13] 12.5 µM | [14] 20 µM | CD40, CD40 (gene 958) 7.82 µM | [15] 9.18 µM | [16] 4.79 µM | [17] 20 µM
inactive: [12]
